Experimental data published in the OligoGym collection.

target: CIRBP; test: pooled miR-30 sensor sort-seq; sequence = guide strand; settings: shRNA
Note: reference of the scale not given here.

Sequence | sensor-assay potency score (higher = more potent)
TAGCCACCACTCTGACTCCGGC | -0.921
TCACTGTAGCCACCACTCTGAC | -1.45
TTCAGAGATCTGTCCGTACTTT | 0.15
TGTCTGACGACTTGCCTGCCTG | -1.09
TAGCGTCGTCAATGTTCTCAAA | -1.03
ATCCTTAGCGTCGTCAATGTTC | -1.29
TTGGTGTCAAAACTCAGCCCTC | -0.687
TGTCTTTCACAACCACCACTTC | -0.854

target: CLCN5; test: as above; settings: shRNA

Sequence | sensor-assay potency score (higher = more potent)
TTTGCTTGTGTTGAAACGGTTC | -0.272
TATAGTAATGACAATTTTCAGT | -0.57
TAGCTGACCTCTTCAAGGCTGA | -0.234
TTCCACAGTCATACTGTCCTGA | 0.719
TATAGCACCAACAGCCATGCTA | -0.0804
TTTCATCACATCCATTGCCAGG | -1.34
TTGAAATCATCATAGGTCCCTA | -0.0127
TTTATTGGTAATCTCTCGGTGC | 0.182
TGCTATAGCACCAACAGCCATG | -1.3
TCTTATGAGCAAACTCTTCTTT | -0.0775
TTTTATTGGTAATCTCTCGGTG | -0.249
TCAAACCAGCTAACGAACCTGA | -0.258
AAAAGCATCACTCACACTGTGA | -0.413
TTGAGGGGAAAATAGTAGCTGA | -0.729
TTTAACACATCCTTTTTGGTAA | -0.176
TTAAGTCTGTCATCCAATGAGC | -1.29
TTCCTGTATTTGTTGAAGCAGT | -0.859
TATAACAGGATACTTGCCCAAC | -1.3
TTTGTCTCTCTCTTCAAAGGTG | -0.196
TTGATAACCAGAGTCCACTTAC | -0.327
TATATGCTTTAACACATCCTTT | -1.04

target: CLDN16; test: as above; settings: shRNA

Sequence | sensor-assay potency score (higher = more potent)
AAGAATAATACAAACAGGCTGT | 0.277
TTAAAAAGATATAAGCAGCAGG | -0.367
TCTGCAGTAATCATCAACGCTC | -0.0383
AAATATATTGTGCAAAACCAAA | -1.81
AATATCTGCAGTAATCATCAAC | -0.661
TACACATCAACAGCATACCACA | -1.23
TACATTTTGGCCGTCTCTGTGC | -0.539
TAGAATATCTGCAGTAATCATC | -0.742
TAGAACGTTCCACATACACATC | -1.34
TTTACTTTTTCTCACGCCCTGC | -0.567
TTCTCTCAGGTCCAACATCTTT | -1.61
